Experimental data: PubChem BioAssay (Tox21)
Where “and” joins values, the source holds several entries; their conditions need not be identical. Identical values can stand only once. Records with an inconclusive call do not appear. Entries that show only a call come without a potency. Some structures have more than one record in an assay (separate samples or runs), and their calls can disagree. Calls of active or inactive are those of the source. Unless noted, calls follow the shape of the dose curve; as a rule, active = well fitted curve in the direction sought with a large enough effect in the repeat runs; inconclusive = weak or mixed curves; inactive = no such curve, though single readings can be large; an effect the other way counts as inactive or inconclusive.

What was measured:
[1] = qHTS assay to identify small molecule agonists of the vitamin D receptor (VDR) signaling pathway - cell viability counter screen (AID 743224); also: series mostly up to about 63 µM; nearly all actives have a fitted effect of over 50% in size
Procedure, shortened: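 CellTiter-Glo viability readout on VDR-bla cells, measured after 16 h of compound treatment at 37C in the same wells.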

[2] = qHTS assay to identify small molecule antagonists of the vitamin D receptor (VDR) signaling pathway - cell viability counter screen (AID 743225); also: nearly all actives have a fitted effect of over 50% in size
Procedure, shortened: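 In this counter screen, VDR-bla HEK 293T cells receive test compound plus 3 nM final calcitriol for 16 h at 37C. Room-temperature steps of 2 h with the beta-lactamase substrate, then 30 min with CellTiter-Glo, precede the luminescence read.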

[3] = qHTS assay to identify small molecule agonists of the NFkB signaling pathway - cell viability counter screen (AID 1159515; calls by dose curve; also: series mostly up to about 61 µM; nearly all actives have a fitted effect of over 55% in size)
Procedure, shortened: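 Tox21 library compounds were tested for cytotoxicity against NFkB-bla ME-180 cells during a 5 hr exposure at 37 C. CellTiter-Glo luminescence served as the viability read-out.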

[4] = qHTS assay to identify small molecule agonists of the endoplasmic reticulum stress response signaling pathway (AID 1159516; active = well fitted activation curve with a large enough effect in the signal ratio in the repeat runs, not every such curve was filed as active; the % refers to the signal ratio)
Procedure, shortened: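 Fluorescence at 460 and 530 nm (405 nm excitation) reports beta-lactamase from an ER stress response element in HeLa cells treated 5 hr at 37 C.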

[5] = qHTS assay to identify small molecule agonists of the endoplasmic reticulum stress response signaling pathway - cell viability counter screen (AID 1159517; calls by dose curve; also: series mostly up to about 61 µM; nearly all actives have a fitted effect of over 50% in size)
Procedure, shortened: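 After overnight attachment, ESRE-bla HeLa cells were treated with Tox21 library compounds for 5 hr. CellTiter-Glo luminescence, read 30 min post-addition at room temperature, reported viability.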

[6] = qHTS assay to identify small molecule antagonists of the retinoid-related orphan receptor gamma (ROR-gamma) signaling pathway - cell viability counter screen (AID 1159520); also: nearly all actives have a fitted effect of over 50% in size
Procedure, shortened: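 Cytotoxicity was read from cellular ATP (CellTiter-Glo luminescence) after 16 hr at 37 C with 1 uM doxycycline induction. The inducer was added 2 hr after compound transfer to Tet-on ROR gamma CHO cells.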

[7] = qHTS assay to identify small molecule agonists of the AP-1 signaling pathway - cell viability counter screen (AID 1159525; calls by dose curve; also: nearly all actives have a fitted effect of over 55% in size; also: potency is read from the fitted curve at half-maximal effect)
Procedure, shortened: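 Intracellular ATP by Cell Titer Glo luminescence (30 min, RT) in the same ME-180 AP-1-bla wells after the 5 h compound exposure at 37 °C. Normalised to tetra n-octyl ammonium bromide and DMSO controls.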

[8] = qHTS assay to identify small molecule agonists of the AP-1 signaling pathway (AID 1159526; calls by dose curve)
[9] = biological target: Retinoic acid receptor RXR-alpha (Homo sapiens) (UniProt P19793); experiment: qHTS assay to identify small molecule agonists of the RXR signaling pathway (AID 1159527; calls by dose curve; also: nearly all actives have a fitted effect of over 35% in size)
Sequence of Retinoic acid receptor RXR-alpha (Homo sapiens) (P19793 whole entry, looked up): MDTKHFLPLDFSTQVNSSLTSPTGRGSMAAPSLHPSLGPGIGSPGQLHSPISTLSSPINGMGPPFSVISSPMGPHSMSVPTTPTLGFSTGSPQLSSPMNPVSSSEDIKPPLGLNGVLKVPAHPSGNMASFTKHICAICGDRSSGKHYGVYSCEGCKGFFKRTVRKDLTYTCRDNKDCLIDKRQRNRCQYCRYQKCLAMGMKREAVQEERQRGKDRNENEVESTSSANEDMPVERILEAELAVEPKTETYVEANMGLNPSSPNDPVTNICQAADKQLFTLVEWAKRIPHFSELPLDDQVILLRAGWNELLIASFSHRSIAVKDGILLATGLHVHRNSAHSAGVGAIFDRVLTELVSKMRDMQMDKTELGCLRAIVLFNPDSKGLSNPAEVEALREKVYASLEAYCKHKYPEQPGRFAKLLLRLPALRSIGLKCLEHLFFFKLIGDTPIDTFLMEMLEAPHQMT
Procedure, shortened: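 Fluorescence ratio readout (460 vs 530 nm) from GeneBLAzer RXR-alpha HEK 293T cells after 16 hr compound treatment; cells seeded 5 hr beforehand in low-serum, charcoal-stripped medium.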

[10] = qHTS assay to identify small molecule agonists of the RXR signaling pathway - cell viability counter screen (AID 1159529); also: nearly all actives have a fitted effect of over 50% in size; also: potency is read from the fitted curve at half-maximal effect
Procedure, shortened: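 Viability read-out for the RXR-alpha agonist qHTS: luminescent CellTiter-Glo signal after 30 min at RT. HEK 293T bla reporter cells, 2% charcoal-stripped FBS, 16 hr compound incubation; tetraoctyl ammonium bromide as cytotoxic control.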

[11] = qHTS assay to identify small molecule antagonists of the retinoid acid receptor (RAR) signaling pathway - cell viability counter screen (AID 1159551); also: nearly all actives have a fitted effect of over 35% in size
Procedure, shortened: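 In this counter screen, the RARE-luciferase line C3RL4 was exposed for 6 h at 37 C and 5% CO2 to compounds with retinol at 1 uM final. Cellular ATP, read by luminescence, served as the viability measure.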

[12] = qHTS assay to identify small molecule antagonists of the retinoic acid receptor (RAR) signaling pathway (AID 1159552; also: nearly all actives have a fitted effect of over 50% in size; also: potency is read from the fitted curve at half-maximal effect)
Procedure, shortened: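 Using a RARE-driven luciferase construct in C3RL4 cells, retinol at 1 uM final provided the agonist stimulus while compounds were co-applied. After 6 hours at 37 C, luminescence was recorded to flag inhibitors of retinol signaling.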

[13] = qHTS assay to identify small molecule agonists of the retinoic acid receptor (RAR) signaling pathway (AID 1159553); also: potency is read from the fitted curve at half-maximal effect
Procedure, shortened: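 In this cell-based screen, 1,000 C3RL4 cells per well were cultured overnight, dosed with test chemicals in DMSO for 6 hr, and assessed for RARE luciferase luminescence.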

[14] = qHTS assay to identify small molecule antagonists of the estrogen related receptor (ERR) signaling pathway from Tox21 library - cell viability counter screen (AID 1224834); also: nearly all actives have a fitted effect of over 30% in size; also: potency is read from the fitted curve at half-maximal effect
Procedure, shortened: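 Counter screen run in ERR cells (2,000 cells/well): cells pre-incubated 6 h, then treated with compounds for 17.5 h at 37 C. Fluorescence was read 30 min after CellTiter-Fluor addition.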

[15] = biological target: Luciferin 4-monooxygenase (Photinus pyralis) (UniProt P08659); experiment: qHTS assay to identify small molecule inhibitors of firefly luciferase (AID 1224835); also: nearly all actives have a fitted effect of over 25% in size; also: potency is read from the fitted curve at half-maximal effect
Sequence of Luciferin 4-monooxygenase (Photinus pyralis) (P08659 whole entry, looked up): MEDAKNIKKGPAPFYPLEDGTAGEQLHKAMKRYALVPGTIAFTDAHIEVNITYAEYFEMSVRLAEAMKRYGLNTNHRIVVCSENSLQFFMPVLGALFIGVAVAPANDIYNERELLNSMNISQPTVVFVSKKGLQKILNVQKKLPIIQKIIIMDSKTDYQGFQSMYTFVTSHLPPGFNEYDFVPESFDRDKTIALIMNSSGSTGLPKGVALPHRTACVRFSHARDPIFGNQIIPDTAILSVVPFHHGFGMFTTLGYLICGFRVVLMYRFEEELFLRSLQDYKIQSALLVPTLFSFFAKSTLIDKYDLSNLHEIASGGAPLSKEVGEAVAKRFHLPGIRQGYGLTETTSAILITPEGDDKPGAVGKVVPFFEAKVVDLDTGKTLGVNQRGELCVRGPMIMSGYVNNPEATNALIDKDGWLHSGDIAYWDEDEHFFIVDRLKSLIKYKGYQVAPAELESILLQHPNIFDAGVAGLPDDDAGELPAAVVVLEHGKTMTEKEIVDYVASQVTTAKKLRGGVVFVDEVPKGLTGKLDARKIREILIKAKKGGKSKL
Procedure, shortened: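 Inhibition of purified Photinus luciferase is measured by luminescence. Substrate levels (D-luciferin, ATP) sit at their KM values. Each compound is tested in a concentration series.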

[16] = qHTS assay to identify small molecule agonists of the constitutive androstane receptor (CAR) signaling pathway - cell viability counter screen (AID 1224836); also: series mostly up to about 92 µM; nearly all actives have a fitted effect of over 45% in size
Procedure, shortened: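 Multiplexed viability check: HepG2-CYP2B6-hCAR cells, 15-point compound dosing, 0.75 uM PK11195 final, 23 h at 37 C, CellTiter-Fluor fluorescence.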

[17] = biological target: Nuclear receptor ROR-gamma (Homo sapiens) (UniProt P51449); experiment: qHTS assay to identify small molecule antagonists of the retinoid-related orphan receptor gamma (ROR-gamma) signaling pathway (AID 1159521; also: nearly all actives have a fitted effect of over 50% in size; also: potency is read from the fitted curve at half-maximal effect)
Procedure, shortened: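 Screening format: cell-based luciferase reporter in CHO cells with doxycycline-inducible RORγ. Compound pre-exposure lasts 2 h, doxycycline is 1 uM final, induction runs 16 h at 37 C, and ONE-Glo luminescence is read.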

[18] = qHTS assay to identify small molecule antagonists of the estrogen related receptor (ERR) signaling pathway - cell viability counter screen (AID 1224818); also: series mostly up to about 46 µM
Procedure, shortened: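 Viability of ERR cells, CellTiter-Fluor fluorescence; 17.5 h compound exposure at 37 C, DMSO vehicle; 30 min reagent incubation at 37 C/5% CO2.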

[19] = qHTS assay to identify small molecule antagonists of the estrogen related receptor signaling pathway with the pleiotropic PPARgamma coactivator (PGC) cell viability counter screen (AID 1224822; also: series mostly up to about 46 µM)
Procedure, shortened: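 17.5 h compound treatment of PGC/ERR cells at 37 C; readout CellTiter-Fluor fluorescence; run alongside the PGC/ERR antagonist screen to flag cytotoxic compounds.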

Structure (SMILES) | Potency [1] | outcome [2] | outcome [3] | outcome [4] | outcome [5] | Potency [6] | Potency [7] | outcome [8] | Potency [9] | Potency [10] | outcome [11] | Potency [12] | Potency [13] | Potency [14] | Potency [15] | Potency [16] | Potency [17] | outcome [18] | outcome [19] | activation [8]
N[C@@H](Cc1cc(I)c(Oc2cc(I)c(O)c(I)c2)c(I)c1)C(=O)O | inactive | inactive | inactive | inactive | inactive | inactive | inactive | inactive | inactive | inactive | inactive | inactive | inactive | inactive | inactive | inactive | – | – | – | –
COc1ccc2cc([C@H](C)C(=O)O)ccc2c1 | inactive | inactive | inactive | – | inactive | inactive | inactive | inactive | – | inactive | inactive | – | – | inactive | – | inactive | inactive | inactive | inactive | –
CC(C)(N)CO | inactive | – | inactive | inactive | inactive | – | inactive | inactive | inactive | inactive | inactive | – | – | inactive | inactive | inactive | inactive | – | – | –
CCCCCCCCCCCCCCO | inactive | inactive | inactive | inactive | inactive | inactive | inactive | inactive | inactive | inactive | inactive | – | – | inactive | 22.7 µM (active) | inactive | – | – | – | –
O=c1[nH]c(=O)n([C@H]2CCCO2)cc1F | inactive | inactive | inactive | inactive | inactive | – | inactive | inactive | – | inactive | inactive | inactive | inactive | inactive | inactive | inactive | – | – | – | –
Oc1cccc2ccccc12 | inactive | inactive | inactive | inactive | inactive | inactive | inactive | inactive | inactive | inactive | inactive | – | – | inactive | – | inactive | inactive | – | – | –
CCCCCC/C(C=O)=C\c1ccccc1 | inactive | inactive | inactive | inactive | inactive | inactive | inactive | inactive | – | inactive | inactive | inactive | inactive | inactive | – | inactive | inactive | – | – | –
CC1=C(C)S(=O)(=O)CCS1(=O)=O | inactive | inactive | inactive | inactive | inactive | inactive | inactive | inactive | inactive | inactive | inactive | – | – | inactive | inactive | inactive | 54.5 µM (active) | – | – | –
CN(C)CCCN | inactive | inactive | inactive | – | inactive | inactive | inactive | inactive | inactive | inactive | inactive | – | – | inactive | inactive | inactive | inactive | – | – | –
Cc1ccc2oc(=O)ccc2c1 | inactive | inactive | inactive | inactive | inactive | inactive | inactive | inactive | inactive | inactive | inactive | inactive | inactive | inactive | inactive | inactive | – | – | – | –
C=C(C)C(=O)O[C@H]1C[C@@H]2CC[C@@]1(C)C2(C)C | inactive | inactive | inactive | inactive | inactive | inactive | 4.87 µM (active) and inactive | inactive | – | 15.4 µM (active) and inactive | inactive | – | – | 8.58 µM (active) and inactive | 19.9 µM (active) and inactive | – | 963 nM (active) and inactive | – | – | –
Cc1cc(C)c(C)cc1C | inactive | – | inactive | inactive | inactive | – | inactive | inactive | inactive | inactive | inactive | inactive | inactive | inactive | inactive | inactive | inactive | – | – | –
OCc1cccnc1 | inactive | inactive | inactive | inactive | inactive | inactive | inactive | inactive | – | inactive | inactive | – | – | inactive | inactive | inactive | inactive | – | – | –
O=C(O)c1ccc2c(c1)C(=O)OC2=O | inactive | inactive | inactive | inactive | inactive | inactive | inactive | inactive | – | inactive | inactive | inactive | inactive | inactive | inactive | inactive | – | – | – | –
CCCCC(CC)COC(=O)CS (stereo not drawn) | inactive | inactive | inactive | – | inactive | inactive | inactive | inactive | – | inactive | inactive | inactive | inactive | inactive | inactive | inactive | – | – | – | –
CC(=O)CC(=O)Nc1ccccc1C | inactive | inactive | inactive | inactive | inactive | – | inactive | inactive | – | inactive | inactive | inactive | inactive | inactive | inactive | inactive | – | – | – | –
Cc1cccc(O)c1 | inactive | – | inactive | inactive | inactive | inactive | inactive | inactive | inactive | inactive | inactive | – | – | inactive | inactive | inactive | inactive | – | – | –
CCCCCCCCCCCCCCCO | inactive | – | inactive | inactive | inactive | – | inactive | inactive | – | inactive | inactive | inactive | inactive | inactive | inactive | inactive | inactive | – | – | –
c1ccc2scnc2c1 | inactive | inactive | inactive | – | inactive | – | inactive | inactive | – | inactive | inactive | inactive | inactive | inactive | inactive | inactive | inactive | – | – | –
O=P(OC(CCl)CCl)(OC(CCl)CCl)OC(CCl)CCl | inactive | inactive | inactive | – | inactive | inactive | inactive | – | inactive | inactive | inactive | inactive and 27.3 µM (active) | inactive | – | inactive | inactive | – | – | – | –
O=C(O)[C@H](O)[C@@H](O)[C@H](O)[C@H](O)CO | inactive | inactive | inactive | – | inactive | – | inactive | – | inactive | inactive | inactive | inactive | inactive | inactive | inactive | inactive | – | – | – | 7.9% [at 2.72 µM] (inactive)
CC1=CC(=O)NS(=O)(=O)O1 | inactive | inactive | inactive | inactive | inactive | inactive | inactive | inactive | – | inactive | inactive | – | – | inactive | – | inactive | inactive | – | – | –
OC[C@H]1O[C@@](CO)(O[C@H]2O[C@H](CO)[C@@H](O)[C@H](O)[C@H]2O)[C@@H](O)[C@@H]1O | inactive | inactive | inactive | inactive | inactive | – | inactive | inactive | – | inactive | inactive | inactive | inactive | inactive | inactive | inactive | inactive | – | – | –
CCN(CC)c1ccc(C(=O)c2ccccc2C(=O)O)c(O)c1 | inactive | inactive | inactive | inactive | inactive | inactive | inactive | inactive | – | inactive | inactive | inactive | 10.9 µM (active) and 34.4 µM (active) | inactive | 28.4 µM (active) and 25.2 µM (active) | inactive | inactive | – | – | –
OCC(CO)(CBr)CBr | inactive | inactive | inactive | inactive | inactive | – | inactive | inactive | – | inactive | inactive | inactive | inactive | inactive | inactive | inactive | inactive | – | – | –
